Measured values published in PubChem BioAssay.
Calls of active or inactive are those of the source.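 How the source made its calls: active means visual image review flags a hit and inhibition of aggregation exceeds 20%; inconclusive means visual hit but inhibition at or below 20%; inactive means no hit on visual image review.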

Assay: inhibitors of mutant huntingtin aggregation, primary screen, imaging, exon1htt(103Q)mCFP cells, high-content imaging (AID 483);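 further: compound exposure lasted 3 days before fixation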;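 on nuclei count: percent of the per-plate median nuclei count of sample wells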
Details: exon1htt(103Q)mCFP cell line, aggregate imaging, at 2 µM; inhibition of aggregation: stronger effect = higher value; nuclei count: measured here: cell count, toxicity
With Cn1c(=O)c2c(-c3ccccc3)n(CCCN3CCOCC3)cc2n(C)c1=O the nuclei count was 108% and the inhibition of aggregation was -17.3% (inactive). For CCc1ccc(Nc2cc(=O)n(C3CCCCC3)c(=O)[nH]2)cc1, the nuclei count was 104% and the inhibition of aggregation was -8.7% (inactive). In the case of CCC(C(=O)N1CCc2cc(OC)c(OC)cc2C1)c1ccccc1 (stereo not drawn), the nuclei count is reported as 88.6% and the inhibition of aggregation is reported as -8.2% (inactive). In the case of COc1ccccc1N(CC(=O)NCc1ccccn1)S(C)(=O)=O, the nuclei count is reported as 83.6% and the inhibition of aggregation is reported as 26.7% (inactive). In the case of Cc1cc2cc(CCNC(=O)CC(C)C)c(=O)[nH]c2cc1C, the inhibition of aggregation is reported as 15.1% (inactive) and the nuclei count is reported as 83.5%. In the case of CC1(C)CC(=O)C=C(Nc2ccc(OCC(F)(F)C(F)F)cc2)C1, the nuclei count is reported as 110% and the inhibition of aggregation is reported as -25.2% (inactive). In the case of Cn1nc(C(=O)N2CCOCC2)c2ccccc2c1=O, the inhibition of aggregation is reported as 12.2% (inactive) and the nuclei count is reported as 109%. In the case of S=c1[nH]ncn1-c1ccccn1, the nuclei count is reported as 114% and the inhibition of aggregation is reported as -25.8% (inactive). In the case of Cc1ccccc1N1C(N)=NC(N)=NC1(C)C, the nuclei count is reported as 103% and the inhibition of aggregation is reported as 0.5% (inactive). With O=C(Cn1nnc(-c2ccc(CN3CCOCC3)cc2)n1)NC1CCCCC1 the nuclei count was 108% and the inhibition of aggregation was 7.3% (inactive). In the case of CCCCC(=O)Nc1ccc(NC(=O)C2CC2)nc1, the nuclei count is reported as 67.6% and the inhibition of aggregation is reported as 16% (inactive). For CCOC(=O)c1ccc(NC(=O)Cn2cc3c(n2)CCC(C)C3)cc1 (stereo not drawn), the inhibition of aggregation was -28.2% (inactive) and the nuclei count was 91.4%. For Cn1c(SCC(=O)N2CCN(c3cccc(Cl)c3)CC2)nnc1-c1ccncc1, the nuclei count was 104% and the inhibition of aggregation was -15% (inactive). In the case of Cn1c(=O)c(=O)n(C)c2cc(S(=O)(=O)N3CCN(c4cccc(C(F)(F)F)c4)CC3)ccc21, the inhibition of aggregation is reported as -18.8% (inactive) and the nuclei count is reported as 107%.
